A word on the inhibition: it is the drop in the measured response relative to a control, in per cent.

About 530 (0.24%) of roughly 220,000 compounds were called active. Cut-off read from the data, not from the text of the source: active = inhibition above about 13%; inconclusive = no clear call, values can overlap the other calls; inactive = below that. What follows is part of a selection rich in actives, with near analogues and random picks from the rest. Measured potencies and affinities stand elsewhere.

Sequence of Bifunctional protein GlmU (Mycobacterium tuberculosis (strain ATCC 25618 / H37Rv)) (P9WMN3 whole entry, looked up): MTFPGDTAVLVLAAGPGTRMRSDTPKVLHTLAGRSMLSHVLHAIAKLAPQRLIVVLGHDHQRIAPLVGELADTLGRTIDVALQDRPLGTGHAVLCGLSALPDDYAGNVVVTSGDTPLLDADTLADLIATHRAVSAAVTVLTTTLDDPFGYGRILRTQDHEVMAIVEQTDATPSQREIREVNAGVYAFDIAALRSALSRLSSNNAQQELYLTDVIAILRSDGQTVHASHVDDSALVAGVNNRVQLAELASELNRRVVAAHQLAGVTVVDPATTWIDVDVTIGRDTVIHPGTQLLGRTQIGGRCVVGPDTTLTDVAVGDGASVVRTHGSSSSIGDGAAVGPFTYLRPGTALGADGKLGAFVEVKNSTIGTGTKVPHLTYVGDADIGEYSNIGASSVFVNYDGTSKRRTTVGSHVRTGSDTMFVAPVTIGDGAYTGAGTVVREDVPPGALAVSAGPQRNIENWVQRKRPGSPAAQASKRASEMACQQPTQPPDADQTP

This experiment addresses Bifunctional protein GlmU (Mycobacterium tuberculosis (strain ATCC 25618 / H37Rv)) (UniProt P9WMN3). The experiment is described as follows: inhibition of mycobacterial GlmU enzyme – biochemical, glucosamine-1-phosphate acetyltransferase (AID 1376).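 Note: 0% = complete reaction with vehicle and 100% = reaction without substrate.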 The settings on record: M. tuberculosis GlmU acetyltransferase enzyme assay; stronger effect = higher value;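 tested at 30 µM in the primary screen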.
On to `N#CC1=C(N)N(c2ccccc2)C2=C(C(=O)CCC2)C1c1cccs1` (configuration not stated), for which the inhibition is 2.47% (inactive).
Then `CCOc1ccc(NC2CCN(C(C)=O)CC2)cc1`, with 4.14% (inactive); and `O=C(O)c1cc(-c2ccc(/C=C3\NC(=O)N(c4ccc(Cl)cc4)C3=O)o2)ccc1Cl`, with 27% (active).
As for `CC(=O)Nc1ccc2ccccc2c1`, the inhibition was 1.2% (inactive).
Regarding `CC(C)(C)NC(=O)NC(=O)COC(=O)c1ccc2c(c1)S(=O)(=O)N=C1CCCCCN12`, the inhibition was -5.9% (inactive).
In the case of `CC(C)(C)NCC(O)Cn1cc(C=O)c2ccccc21` (configuration not stated) it was 1.11% (inactive); in that of `Cc1ccc(C2C(C(=O)c3cccs3)=C(O)C(=O)N2c2nnc(C)s2)cc1` (configuration not stated), 2.85% (inactive); in that of `Oc1cccc2cc3cccc(O)c3c(O)c12`, -0.27% (inactive).
In the case of `COc1cc(C(c2c(O)c3ccccc3oc2=O)c2c(C)n(C)n(-c3ccccc3)c2=O)ccc1O` (configuration not stated) it was 22.1% (inactive); in that of `N#Cc1ccccc1CN1C(=O)S/C(=C/c2cccn2-c2cccc(C(=O)O)c2)C1=O`, 2.69% (inactive); in that of `CCCCNC(=O)c1ccc(S(=O)(=O)c2ccc(Cl)cc2)c(NC(C)=O)c1`, 14% (active).
`CC(C)(C)OC(=O)N/N=C\c1ccc[nH]1`: the inhibition was -8.2% (inactive).
As to `NS(=O)(=O)c1cccc(NC(=O)CSc2nc3ccccc3[nH]2)c1`, the inhibition was 4.49% (inactive).
For the compound `COC(=O)c1ccccc1NC(=O)/C=C/c1ccco1`, the inhibition was -3.26% (inactive).
For `CC(=C\c1ccccc1)/C=C1/SC(=S)N(C(C(=O)O)C(C)C)C1=O` (configuration not stated), the inhibition was 5.39% (inactive).
In the case of `CC(C)COc1ccc(C2NC(=O)NC2=O)cc1` (configuration not stated), the inhibition was -0.34% (inactive).
Regarding `CCOc1ccc(Br)cc1S(=O)(=O)N1CCCC1`, the inhibition was -3.03% (inactive).
As to `Cc1ccc(NC(=O)CN2C(=O)S/C(=C/c3ccc(O)c([N+](=O)[O-])c3)C2=O)cc1C`, the inhibition was 14.8% (active).
Then `COc1cc([N+](=O)[O-])ccc1NC(=O)Cc1ccc(F)cc1`, with 4.76% (inactive); and `O=C(Nc1ccc2nc(-c3ccco3)c(-c3ccco3)nc2c1)N1CCN(c2ccccn2)CC1`, with 12.6% (inactive); and `O=[N+]([O-])c1ccc2c(c1)C(N1CCOCC1)/C(=C/COc1ccc(Cl)cc1Cl)O2` (configuration not stated), with -0.92% (inactive).
As for `S=C(NCCc1ccccn1)Nc1cccc(Cl)c1`, the inhibition was 2.84% (inactive).
For `CC(=O)c1ccc(N2CCN(C(=O)/C=C/c3ccc4ccccc4n3)CC2)cc1`, the inhibition is 0.1% (inactive).
On to `Cc1nn(-c2ccccc2)c(Cl)c1/C=N/Nc1ccc(Cl)c(C(=O)O)c1`, for which the inhibition is -0.65% (inactive).
Regarding `O=C(c1ccccc1)N1CCN=C1c1ccccc1`, the inhibition was 3.08% (inactive).
`CCCCOC(=O)C1CN(c2ccccc2)N=C1C(C)=O` (configuration not stated): the inhibition is 3.69% (inactive).
In the case of `CN(C)c1ncc(S(=O)(=O)c2ccccc2)c(-c2ccccc2Cl)n1` it was 13.9% (active); in that of `COc1cccc(CN2CCN(S(=O)(=O)c3ccc(Br)cc3)CC2)c1`, -0.5% (inactive).
For the compound `CCC(=O)NC1CCN(C(=S)NC)CC1`, the inhibition is -4.03% (inactive).
Turning to `OCC#CC[N+]1(CC#Cc2ccccc2)CCOCC1`, the inhibition was -6.73% (inactive).
For the compound `O=C(O)C1CCCCC1C(=O)Nc1ccccc1F` (configuration not stated), the inhibition was 13.6% (active).
On to `Cc1ccc(NC(=S)N/N=C2\CC(C)(C)Oc3ccc(O)cc32)cc1`, for which the inhibition was 0.56% (inactive).
Consider `O=C(COC(=O)/C=C/c1ccccc1[N+](=O)[O-])NC1CCS(=O)(=O)C1` (configuration not stated), for which the inhibition is 6.21% (inactive).
As for `NS(=O)(=O)c1cc(C(=O)OCC(=O)NC2CC2)ccc1Cl`, the inhibition was 0.47% (inactive).
Then `CCS(=O)(=O)Nc1ccc(-c2nc3cccnc3s2)cc1`, with 0.1% (inactive).
In the case of `CS(=O)(=O)N(Cc1ccco1)Cc1ccccc1Cl` it was 1.25% (inactive).
In the case of `CCCCN(C)CCC(=O)Nc1ccc(F)c(F)c1` it was 0.07% (inactive).
For `COc1ccc2nc(NS(=O)(=O)c3ccc(NC(C)=O)cc3)sc2c1`, the inhibition was 4.76% (inactive).
As to `O=C(O)c1ccc(N/N=C/C2=Cc3ccccc3OC2)cc1`, the inhibition was 14.4% (active).
Consider `COc1ccc(CNC(=O)Nc2ccc3c(c2)N(C)C(=O)CS3)cc1`, for which the inhibition was -4.33% (inactive).
In the case of `O=C(O)c1ccc2c(c1)C1C=CCC1C(c1ccncc1)N2` (configuration not stated) it was -9.79% (inactive); in that of `O=C1NC(=S)S/C1=C\c1ccc(SCc2ccccc2)o1`, 68.3% (active); in that of `C=CCN1C(=O)/C(=C/c2ccc(OC(C)=O)c(OCC)c2[N+](=O)[O-])SC1=S`, -0.95% (inactive).
Turning to `NC(=O)c1ccccc1NC(=O)Nc1ccc(F)c(Cl)c1`, the inhibition was -5.33% (inactive).
In the case of `CN(C)c1ccc(/C=C/c2ccc3ccccc3[n+]2C)cc1` it was -0.66% (inactive); in that of `CCOC(=O)/C(C#N)=C/Nc1cc(OC)ccc1OC`, -9.19% (inactive).
With `CC(C)OC(=O)CSc1nc(N)c(C#N)c(-c2ccco2)c1C#N`, the inhibition was -3.1% (inactive).
On to `CC(C)Oc1ccc(C2NC(=O)NC2=O)cc1` (configuration not stated), for which the inhibition was 14.6% (active).
In the case of `Cc1csc(SCC(=O)N(C)CC(=O)Nc2ccc(F)cc2)n1` it was -5.2% (inactive); in that of `COc1cc(/C=C2\SC(=Nc3ccc(O)cc3)NC2=O)cc(OC)c1OC`, -1.9% (inactive); in that of `CN(c1ccccc1)S(=O)(=O)c1ccc(NC(=S)Nc2ccccc2)cc1`, 18.1% (active).
Regarding `CC(C)S(=O)(=O)c1nsc2nc(=O)c(/C=C3\C=Nc4ccccc43)c(N)n12`, the inhibition was 14.9% (active).
With `CN(CC(=O)Nc1cccc(F)c1)C(=O)CCCc1cccs1`, the inhibition was -1.08% (inactive).
In the case of `Cc1cc(C(F)F)n2ncc(C(=O)NCc3ccc(F)cc3)c2n1`, the inhibition is 3.5% (inactive).
In the case of `Cc1ccc(NC(=O)CN2C(=O)S/C(=C\c3cccn3-c3cccc(C(=O)O)c3)C2=O)cc1C`, the inhibition was 6.74% (inactive).
As for `C=CCNC(=O)C1CC1(c1ccccc1)c1ccccc1` (configuration not stated), the inhibition was 4.25% (inactive).
`C=CCN1C(=O)/C(=C/c2cccs2)C(=O)NC1=S`: the inhibition is 4.18% (inactive).
In the case of `CCOc1ccc(NC(=O)Cn2sc3nc(C)cc(C)c3c2=O)cc1` it was 14.9% (active); in that of `Cn1cnc([N+](=O)[O-])c1S(=O)(=O)c1cccc(Cl)c1`, 14.8% (active); in that of `O=[n+]1c2c(n([O-])c3c1CCC3)CCCC2`, -2.34% (inactive).
For `CCC(=O)N1CCC2(CC1)Oc1ccc(Cl)cc1C(=O)C21CC(c2ccccc2)=NO1` (configuration not stated), the inhibition is 3.83% (inactive).
Consider `COc1cc(NC(=O)CCCSc2nc(-c3ccco3)cc(C(F)(F)F)n2)cc(OC)c1OC`, for which the inhibition is -3.07% (inactive).
With `O=C(O)c1ccc(N=Nc2c(O)[nH]c3ccccc23)cc1`, the inhibition is -3.4% (inactive).
As for `CCOc1ncccc1C(=O)Nc1nnc(C2CC2)s1`, the inhibition is 8.29% (inactive).
Then `Cc1ccc(NC(=S)N2CCCCC2CO)cc1C` (configuration not stated), with -3.71% (inactive).
For `CC(C)(Cc1ccc(O)cc1)NC(=O)CC(=O)N/N=C/c1ccc([N+](=O)[O-])cc1`, the inhibition was -2.21% (inactive).
Then `Oc1ccc(NCc2ccccc2OCc2ccccc2)cc1`, with 1.63% (inactive).
`Cc1nc2ccccc2c(=O)n1NC(=O)Cc1ccc([N+](=O)[O-])cc1`: the inhibition is -0.18% (inactive).
With `CC1=C(C#N)C(=O)NC(=O)/C1=C/c1ccc(-c2ccc(S(N)(=O)=O)cc2)o1`, the inhibition was 14.3% (active).
For the compound `COc1cc(/C=C2/SC(=Nc3ccc(O)cc3)NC2=O)ccc1O`, the inhibition was 35.3% (inactive).
Then `Cc1cc(/C=C2\C(=O)NC(=O)N(c3ccc(F)cc3)C2=O)c(C)n1-c1cccc(C(=O)O)c1`, with 2.99% (inactive).
In the case of `CCP(=O)(c1ccccc1)C(C)(C)O` (configuration not stated) it was 4.81% (inactive).
For `CCOC(=O)/C(=N/Nc1ccccc1OC)N1CCCc2ccccc21`, the inhibition is 3.21% (inactive).
For the compound `COc1ccc(OCCC(=O)OCc2c(C)noc2C)cc1`, the inhibition is 3.9% (inactive).
In the case of `CCCCCCCCCCCC(=O)N/N=C/c1ccco1` it was 2.22% (inactive); in that of `Cc1nnc(Sc2cc(NCCO)c([N+](=O)[O-])c3nonc23)s1`, 1.7% (inactive).
In the case of `CC1CCc2sc(C(=O)OCC(=O)NCc3ccccc3)cc2C1` (configuration not stated) it was -4.45% (inactive); in that of `Cc1coc(NC(=O)CSc2nc(-c3ccc(Cl)cc3)cc(C(F)(F)F)c2C#N)n1`, 3.77% (inactive).
With `CCOC(=O)c1c(C2CC2)csc1NC(=O)COC(=O)c1cnc(Cl)c(Cl)c1`, the inhibition was 4.42% (inactive).
As for `Cc1ccc(NC(=O)CC2COc3ccccc3O2)cc1` (configuration not stated), the inhibition is -0.6% (inactive).
For the compound `CC1CCN(CCc2nc3cc(NC(=O)Nc4ccccc4)ccc3n2C)CC1`, the inhibition was -2.61% (inactive).
Then `Cc1ccc(C(c2c(O)nc3n(c2=O)CCS3)c2c(O)nc3n(c2=O)CCS3)cc1`, with -1.5% (inactive); and `CCOC(=O)Cc1csc(NC(=O)c2ccco2)n1`, with 4.22% (inactive); and `CC(C)N1CCC(N2CCN(Cc3ccc4nsnc4c3)CC2CCO)CC1` (configuration not stated), with -6.91% (inactive).
Take `COc1cc2c(C#N)c(N3CCCCC3)nc(N)c2c(N)n1`: the inhibition is -2.38% (inactive).
On to `O=C(O)c1cc(-c2ccc(/C=C3\NC(=O)N(c4ccccc4)C3=O)o2)ccc1Cl`, for which the inhibition is 13.6% (active).
In the case of `O=C1OC(c2cccs2)=N/C1=C\c1ccc(-c2ccccc2Cl)o1` it was 7.66% (inactive); in that of `CC(C)C/C=C1\CCc2c([nH]c3ccccc23)C1=O`, -1.01% (inactive).
Take `CC1Oc2ccccc2C=C1/C=N/Nc1ccc(C(=O)O)cc1` (configuration not stated): the inhibition was 4.4% (inactive).
As for `O=C(Nc1ccc(N2CCOCC2)cc1)c1ccc2nc(-c3ccco3)c(-c3ccco3)nc2c1`, the inhibition was 10.1% (inactive).
In the case of `O=[N+]([O-])c1cccc(-c2csc(CS(=O)(=O)Cc3ccco3)n2)c1` it was 1.82% (inactive).
Take `COCCCNC(=O)c1cc(C)nc2ccc(F)cc12`: the inhibition was 1.65% (inactive).
`CCCCOc1ccc(C(=O)N2CCC(C)CC2)cc1`: the inhibition was -0.91% (inactive).
Consider `Cc1cc(C)n(-c2cc(N3CCN(S(=O)(=O)c4ccc(Cl)cc4)CC3)ccc2[N+](=O)[O-])n1`, for which the inhibition is 5.84% (inactive).
With `Cc1ccc(-n2nc3c(c2NC(=O)c2ccc4c(c2)OCO4)CSC3)cc1`, the inhibition was -1.67% (inactive).
`CSc1nnc([C@@H]2CCCN2C(=O)OC(C)(C)C)o1`: the inhibition is 6.66% (inactive).
For `CCSc1ccccc1C(=O)NC1CCCCC1`, the inhibition is 2.94% (inactive).

(Values after PubChem BioAssay AID1376 (SRMLSC, 2008).)
